Target: T1, ETS1 (UniProt P14921)
T1 sequence: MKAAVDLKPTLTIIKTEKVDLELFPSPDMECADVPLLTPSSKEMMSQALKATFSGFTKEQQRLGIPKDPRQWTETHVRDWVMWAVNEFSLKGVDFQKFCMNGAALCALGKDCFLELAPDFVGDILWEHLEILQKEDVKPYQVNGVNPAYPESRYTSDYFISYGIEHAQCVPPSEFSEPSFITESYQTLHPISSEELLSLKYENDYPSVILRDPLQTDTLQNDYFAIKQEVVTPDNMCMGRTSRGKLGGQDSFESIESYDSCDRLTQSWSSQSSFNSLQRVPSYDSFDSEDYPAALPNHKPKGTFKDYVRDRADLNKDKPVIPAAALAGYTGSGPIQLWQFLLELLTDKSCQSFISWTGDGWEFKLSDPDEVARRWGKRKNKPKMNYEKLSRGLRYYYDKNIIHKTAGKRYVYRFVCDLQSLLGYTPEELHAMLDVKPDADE
Assay: ETS1 binding intensity (PBM fluorescence), ETS1 alone (arbitrary fluorescence units); higher = stronger binding
Details: ETS1 concentration 1 nM; RUNX1 concentration 0 nM

Sequence | ETS1 binding intensity
TTTGCACACATCCTGGCCTCCGCCTGACCACCTCCT | 483
GTGCGGCGGGAAACGCGTTCCCCGGCAACCGCGCCC | 401
CTGAGGCGCGCCGGAAGGGCTAGCGGTCCCAGCATA | 1280
GAACATGGTCTCCGCTTCCGCCGCAACCTCGGCCTT | 525
GGAGGGCTTCCTGCCCACCACCACCCACAGCAGCTG | 730
GCTTTGCAGTTTCCTCTGTGGAACACCACACACAGT | 418
AGCACGTCCCCCTTCTTCCTCCCGCAGAGGGCCTGC | 454
GGCGGCCTCAACTTCCGCGGTGGGACTCCGGAGCAG | 503
CTTTCGCTTCCTTTCCCCGCCTCTTAGTCCCGCAGA | 464
CGTTATTTCCGGGGCTGGGTTAACGCAGCGGTTCCA | 631
CTGCCTTGCTTTTCCGGTCGCCGCGGTCCTCTGCGC | 2130
ACAGGAAGTGAGGCTGTGAGGAGTTTGTGGTGTGTA | 2080
CTGCACAGGGAAGTGAGTGTCGAGCTCACCGCACCG | 383

Target: T1, ETS1
Assay: TF binding intensity (PBM fluorescence), negative control probe (arbitrary fluorescence units); higher = stronger binding
Details: not given
Method: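 gcPBM negative-control 36-bp genomic probes lacking TF binding sites. Each was incubated with recombinant human ETS1 or RUNX1 alone and detected by antibody fluorescence. Values are medians over replicate spots (4 spots for the ETS1-RUNX1 arrays, 3 for the ETS1-ETS1 array). The probes sit in constant array flanks that are not printed.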

Sequence | TF binding intensity
GTTGTTATGCAAGGTTGTGGTTTTTGCAGTCTTTTG (protein concentration 1 nM) | 498
GAAGCAAGGATAATTAACTTCTACCAGTGATCCCCA (protein concentration 10 nM) | 124
CACACACTAAATCTCTGTACTAAATGAAAGGTTGCT (protein concentration 10 nM) | 139
GTTTTGCAACTCTTATTCCAAGTGGACACCCAGAAA (protein concentration 10 nM) | 140
GAGCATCACAAGGTCAGAGGAGGGGGCGGCCAGGGT (protein concentration 10 nM) | 240
GGGGAAAATGAGCACAGGTGTGAAGCAGATCACAGG (protein concentration 10 nM) | 170
CTGAGAGCCAGGCCCGTTCCCTCTGAACCTCAGTTC (protein concentration 10 nM) | 103
GGCAAGCTTATATAGTTTGCTTCATAAAACTCTATT (protein concentration 10 nM) | 119
CTCAGTGCCTGCCTCAGATGTTTAAGTCTGAACATT (protein concentration 10 nM) | 110
TTTCAGAGGGAAAAGAATTTTGCCGTTCGCGTTCGA (protein concentration 10 nM) | 113
CCAGCAGCAGTTGTGAATTGGGTAATTTAATGAAAA (protein concentration 10 nM) | 116
AAGTTAATGAGATATTGTGGTTGTTTGTGTTTGGTT (protein concentration 1 nM) | 477
CCGGCTGTCTCCTGCACCCAGGTAAGCAGCGGCGCT (protein concentration 10 nM) | 108
TGATTTCTTAAGCCAACCTCAAAAAAAAAAAAAGAG (protein concentration 1 nM) | 596
GATGTGGCCTATAGGGATCCTTCACTTAGGCATGAG (protein concentration 10 nM) | 121
GATGCTTTTGTCCCACTAGGGCTCGTGCCTTAGTGA (protein concentration 10 nM) | 112
CCGGGCCGCTGCGGGCTCCCCAGCTCCCCACAGATC (protein concentration 10 nM) | 147
TTCAAAGCACATTCACCCACATGATCCTATTGATCT (protein concentration 1 nM) | 468
GGCATCTACCTCCCAGGAGCAAGCGGGAGACAGCCC (protein concentration 10 nM) | 134
TTCTAAAGAAATCACAGTCAAATCTACCATTTGCGT (protein concentration 10 nM) | 99.5
TTTTGGATGATGCAAACCGCGCAAAAGCAGCATTCA (protein concentration 1 nM) | 449
TGGACTATATCAAGTGTGAACGATCATACTTGTTAT (protein concentration 10 nM) | 124
AAAATACTGCCTTCAAGTACTGTGACTCTTTTCAGG (protein concentration 10 nM) | 112
GCCTTGCCTTGGTCATGTTTGACTCTGCCTTCAACT (protein concentration 10 nM) | 146
TGAATGAGTCTTTTTTTGGCCATCTCTTTATGATTA (protein concentration 10 nM) | 132
CAGGTGGATGACTCAGCTGGAGAACAAAGTGGCTTC (protein concentration 10 nM) | 122

Target: T1, ETS1
Assay: ETS1 binding intensity (PBM fluorescence) in presence of RUNX1, normalised to ETS1-only experiment (arbitrary fluorescence units); higher = stronger binding
Details: ETS1 concentration 1 nM; RUNX1 concentration 25 nM

Sequence | ETS1 binding intensity
TTTGCACACATCCTGGCCTCCGCCTGACCACCTCCT | 586
GTGCGGCGGGAAACGCGTTCCCCGGCAACCGCGCCC | 479
CTGAGGCGCGCCGGAAGGGCTAGCGGTCCCAGCATA | 1430
GAACATGGTCTCCGCTTCCGCCGCAACCTCGGCCTT | 744
GGAGGGCTTCCTGCCCACCACCACCCACAGCAGCTG | 676
GCTTTGCAGTTTCCTCTGTGGAACACCACACACAGT | 494
AGCACGTCCCCCTTCTTCCTCCCGCAGAGGGCCTGC | 461
GGCGGCCTCAACTTCCGCGGTGGGACTCCGGAGCAG | 445
CTTTCGCTTCCTTTCCCCGCCTCTTAGTCCCGCAGA | 363
CGTTATTTCCGGGGCTGGGTTAACGCAGCGGTTCCA | 692
CTGCCTTGCTTTTCCGGTCGCCGCGGTCCTCTGCGC | 2110
ACAGGAAGTGAGGCTGTGAGGAGTTTGTGGTGTGTA | 4960
CTGCACAGGGAAGTGAGTGTCGAGCTCACCGCACCG | 690
